Among all 360,000 compounds or so, about 25,000 (6.9%) were called active. Not shown: some 9% with an inconclusive outcome. Calls come from the whole dose curve; as a rule, active = well fitted inhibition curve with a large enough effect; inconclusive = small, poorly fitted or top-dose-only effect; inactive = flat fitted curve, though single readings scatter. Many of the other results were omitted from the sample, so actives are more common in it than they were.
Molecular target: Luciferin 4-monooxygenase (Photinus pyralis) (UniProt P08659)
Sequence (P08659 whole entry, looked up): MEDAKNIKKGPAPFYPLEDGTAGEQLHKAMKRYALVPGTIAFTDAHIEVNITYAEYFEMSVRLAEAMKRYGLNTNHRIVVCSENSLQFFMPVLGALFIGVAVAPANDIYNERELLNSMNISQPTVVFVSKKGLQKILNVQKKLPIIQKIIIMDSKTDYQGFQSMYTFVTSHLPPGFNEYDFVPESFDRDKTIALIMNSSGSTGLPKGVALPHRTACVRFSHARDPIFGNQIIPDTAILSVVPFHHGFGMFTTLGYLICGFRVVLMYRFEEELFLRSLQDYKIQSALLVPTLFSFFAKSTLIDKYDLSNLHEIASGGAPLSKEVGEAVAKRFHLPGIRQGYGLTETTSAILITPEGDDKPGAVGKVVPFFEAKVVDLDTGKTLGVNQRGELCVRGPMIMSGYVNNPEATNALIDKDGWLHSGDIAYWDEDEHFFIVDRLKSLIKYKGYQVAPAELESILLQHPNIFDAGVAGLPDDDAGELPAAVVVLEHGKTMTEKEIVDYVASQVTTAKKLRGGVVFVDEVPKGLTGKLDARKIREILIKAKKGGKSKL
Experiment: qHTS profiling assay for firefly luciferase inhibitor/activator using purifed enzyme and Km concentrations of substrates (counterscreen for miR-21 project); note: nearly all actives have a fitted effect of over 55% in size;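 for activity change, negative = inhibition: plate controls were vehicle for no effect and reference inhibitor for full effect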
Details: purified FLuc, luminescence inhibition; series mostly up to 57.5 µM; activity change, negative = inhibition: at the top concentration
Summary of the method: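 Biochemical qHTS of compounds, final roughly 60 µM downward over six points, against 10 nM purified firefly luciferase using Km concentrations of substrates (10 uM D-luciferin, 10 uM ATP) in Tris acetate pH 7.5 buffer; luminescence output.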
Potency is the fitted concentration of half-maximal effect.

SMILES	activity change, negative = inhibition	Potency
CCCCC(CC)CNC(=O)C1CCN(S(=O)(=O)c2cccc3nsnc23)CC1 (stereo not given)	-6.3% (inactive)	
Cc1cccc(-c2nc(CS(=O)CC(=O)NC(C)CCc3ccccc3)c(C)o2)c1 (stereo not given)	-2.47% (inactive)	
COc1ccc(-c2nc3scc(CCNS(=O)(=O)c4cc(F)ccc4OC)n3n2)cc1OC	-15.7% (inactive)	
COc1ccc(N2CCN(S(=O)(=O)c3ccc(-c4coc(C)n4)cc3)CC2)cc1	3.39% (inactive)	
Clc1ccccc1SCc1nc2ccccc2[nH]1		13.5 µM (active)
Cc1cc(NC(=O)CSc2nc3ccccc3n2CC(C)C)no1	-16.7% (inactive)	
Cc1ccnc(NS(=O)(=O)c2ccc(NC(=O)c3oc4ccc(F)cc4c3C)cc2)n1		26.9 µM (active)
C/C(=N\NC(=O)CSc1nc2ccccc2c(=O)n1-c1ccccc1C)c1cccs1	2.93% (inactive)	
Cc1cc(C(=O)N/N=C/c2ccc(O)c([N+](=O)[O-])c2)c(C)n1-c1ccc(F)cc1		2.39 µM (active)
O=C1OC2(CCCCC2)CC2=C1C1O[C@](c3ccsc3)(Cc3ccccc31)O2	-0.717% [at 11.5 µM] (inactive)	
CC(C)C(=O)Nc1cccc(C(=O)Nc2ccc3c(c2)OCO3)c1		8.49 µM (active)
CCOC(=O)c1ccc(CS(=O)c2ccc(Cl)cc2)o1 (stereo not given)	2.9% (inactive)	
COC(C(=O)Nc1ccc(C(C)=O)cc1)c1ccccc1 (stereo not given)	-2.83% (inactive)	
CCOC(=O)C1CCN(c2ncnc3c2c(-c2ccccc2)cn3-c2cccc(C)c2)CC1	0.255% (inactive)	
CC(=O)Oc1ccccc1C1=NN(C(C)=O)C(c2ccccc2)C1 (stereo not given)	-0.0618% (inactive)	
Cc1ccc(CNC(=O)Cc2cn(C)c3ccccc23)cc1		15.1 µM (active)
O=C(Cc1ccccc1)NCC1OCCc2ccccc21 (stereo not given)	5.57% (inactive)	
Cc1ccc(Cl)cc1NC(=O)CSc1nccn1C	-1.57% (inactive)	
Cn1c(=O)cc(OCC(=O)N2CCN(c3ccccc3)CC2)c2ccccc21	1.2% (inactive)	
Cc1ccc(S(=O)(=O)N(C)C)cc1NC(=O)CN1c2cccc3cccc(c23)S1(=O)=O	5.47% (inactive)	
Cc1cccc(Nc2cc(C)nc(-n3nc(C)cc3C)n2)c1		inactive
c1ccc(-c2cn3c(n2)CCc2ccc4cccnc4c2-3)cc1		10.7 µM (active)
CCOC(=O)CNC(=O)CSc1nc2cccnc2n1CC	1.81% (inactive)	
CC1=C(C(=O)OCC2CCCCC2)C(c2c(F)cccc2Cl)CC(=O)N1 (stereo not given)	-1.11% (inactive)	
CC(=O)Nc1ccc(NC(=O)C(NS(=O)(=O)c2ccc3c(c2)OCCO3)C(C)C)cc1 (stereo not given)	2.54% (inactive)	

SMILES	activity change, negative = inhibition	Potency
COc1ccc(CN2C(=O)C(NC(=O)c3cccc(C)c3)(C(F)(F)F)N=C2c2ccccc2)cc1 (stereo not given)	-14% (inactive)	
COc1ccc(CNC(=O)c2ccc3oc(C(C)C)nc3c2)cc1		15.1 µM (active)
CCOc1ccc(/C=N/NC(=O)C(C)Sc2ccccn2)cc1OCC (stereo not given)	-1.41% (inactive)	
CCc1ccc(NC(=O)c2cc(S(=O)(=O)NC3CCCCCC3)ccc2F)cc1	-8.51% (inactive)	
COc1ccc(C(=O)Nc2ccc(C(=O)NCC3CCCO3)cc2)c(OC)c1OC (stereo not given)	-1.51% (inactive)	
CCOC(=O)N1CCN(S(=O)(=O)c2ccc3c(c2)C(C)C(=O)N3)CC1 (stereo not given)	2.28% (inactive)	
O=C(Nc1ccccc1)N1CCN(C2c3ccccc3-c3ccccc32)CC1	6.12% (inactive)	
Cc1nc2ccccc2n1CC(=O)N/N=C/c1cccs1	4.13% (inactive)	
COc1ccccc1-c1sc2ccccc2c1-c1ccc(Br)nc1	4.94% (inactive)	
CCOc1ccc(N(CC)S(=O)(=O)N2CCCC(C(=O)Nc3ccc(C(C)=O)cc3)C2)cc1 (stereo not given)	2.45% (inactive)	
NS(=O)(=O)c1ccc(CCNC(=O)CCCCCn2c(=O)[nH]c3ccccc3c2=O)cc1	-7.29% (inactive)	
COc1cc(OC)c(OC)cc1/C=C/c1nc2cc3ccccc3cc2c(=O)n1-c1ccc(F)c(Cl)c1	-1.28% (inactive)	
COc1cc(NC(=O)CSc2nc3nc(C)c(Cc4ccc(C)cc4)c(C)n3n2)cc(OC)c1OC	-10.1% (inactive)	
Cc1c(Cl)cccc1NC(=O)CCS(=O)(=O)c1ccc2c(c1)oc(=O)n2C	-5.67% (inactive)	
Brc1ccc(-c2nnc(-c3ccccc3)o2)o1		6.01 µM (active)
CC(C)CC(=O)N1CCN(Cc2ccccc2Br)CC1	1.19% (inactive)	
CC(=O)C1C(c2ccc(Cl)cc2)c2c(n[nH]c2C)CC1(C)O (stereo not given)	3.98% (inactive)	
CCc1cc(=O)oc2c(C)c(OCC(=O)NCCN3CCOCC3)ccc12	2.46% (inactive)	
CN(Cc1ccccc1)C(=O)CCS(=O)(=O)c1cc(Br)cc2c1N(C(=O)C1CC1)CC2	-8.85% (inactive)	
COc1ccccc1NC(=O)C1=C(C)NC(=O)NC1c1ccc(C)s1 (stereo not given)	-1.32% (inactive)	
Cc1ccc(-n2c(C)nnc2SCC(=O)NC2CC2)cc1	-4.89% (inactive)	
Cc1ccc(-c2cc(N)on2)cc1		16.9 µM (active)
CCCCNC(=O)Cn1nc(C)c(S(=O)(=O)N2CCOCC2)c1C	6.35% (inactive)	
Cc1ccc(/C=C(\C#N)C(=O)Nc2cc(C)ccc2C)cc1	-2.09% (inactive)	
O=C(Nc1ccc(S(=O)(=O)N2CCC(c3nc4ccccc4s3)CC2)cc1)c1ccccc1F	3.7% (inactive)	

SMILES	activity change, negative = inhibition	Potency
CCn1c(SCC(=O)Nc2nccs2)nnc1-c1ccncc1	-0.256% (inactive)	
CC(C)(C)c1csc(NC2=NS(=O)(=O)c3ccccc32)n1		1.51 µM (active)
Cc1ccc(CNC(=O)CSC2=Nc3ccccc3C3=NC(C)C(=O)N23)cc1 (stereo not given)	-7.16% (inactive)	
COc1ccc2[nH]cc(/C=C(/C#N)S(=O)(=O)c3ccccc3)c2c1		inactive
COc1ccc(NC(=O)c2ccccc2CC[N+](=O)[O-])cc1	1.33% (inactive)	
Cc1ccc(S(=O)(=O)CC(=O)Nc2sc(C)c(C)c2C(N)=O)cc1	12% (inactive)	
CCOc1ccc(S(=O)(=O)c2cn(Cc3ccc(OC)cc3)c3ccc(F)cc3c2=O)cc1	-3.31% (inactive)	
CC(=NCc1ccco1)c1c(C(F)(F)F)[nH]n(-c2nc3ccccc3s2)c1=O		7.57 µM (active)
CCOc1ccc(S(=O)(=O)Nc2ccc(C(=O)NCCCN3CCCC3=O)cc2)cc1	0.869% (inactive)	
N/C(=N\OC(=O)N1c2ccccc2Sc2ccccc21)c1ccc(Br)cc1	-12.5% (inactive)	
C[C@H](NC(=O)NCCc1ccccc1)C(=O)O	-5.46% (inactive)	
Cc1ccc(O)c(NC(=O)c2cc(-c3ccc(F)cc3)no2)c1	-8.31% (inactive)	
CCNC(=O)CC1C(=O)N(c2ccc(OC)cc2)C(=O)N1CCOC (stereo not given)	-1.18% (inactive)	
CCCC12CN3CC(C)(CN(C1)C3c1ccccc1Cl)C2=O (stereo not given)	-2.81% (inactive)	
CCCCn1nc(C(=O)OCC(=O)Nc2sccc2C(N)=O)c2ccccc2c1=O	-1.34% (inactive)	
CCC(=O)Nc1ccc(C(=O)NNC(=O)c2ccc(Cl)cc2)cc1	-3.51% (inactive)	
COc1cccc(OC)c1C(=O)Nc1nnc(C(C)C)s1	-4.11% (inactive)	
CCOC(=O)C1CCCN(C(=O)c2ccc(C)c(S(=O)(=O)N3CCCCC3)c2)C1 (stereo not given)	-3.18% (inactive)	
CCOc1ccc(C(=O)Nc2ccc(S(=O)(=O)Nc3cc(C)on3)cc2)cc1		16.9 µM (active)
O=C(c1ccc(S(=O)(=O)N2CCOCC2)cc1)N1CCN(c2ccccc2)CC1	11.8% (inactive)	
CC(C)N(Cc1nnc(-c2ccc(Cl)cc2)o1)C(=O)C1=COCCO1	-2.55% (inactive)	
COC(=O)c1c(NC(C)=O)sc(C(=O)Nc2ccccc2OC)c1C	-3.92% (inactive)	
CCN1C(=O)c2ccccc2Sc2ccc(NC(=O)Cc3ccc(OC)cc3)cc21	-6.99% (inactive)	
Cc1ccc(C)c(N2CCN(C(=O)Cn3nc(C)c4sc5ccccc5c4c3=O)CC2)c1	3.41% (inactive)	
COc1ccc(NC(=O)Cn2c(=O)n(Cc3ccc(C(=O)NCc4ccccc4Cl)cc3)c(=O)c3ccccc32)cc1	-5.56% (inactive)	

SMILES	activity change, negative = inhibition	Potency
O=C(/C=C/c1cn(CC(O)CN2CCc3ccccc32)c2ccccc12)c1ccc(Br)cc1 (stereo not given)	-2.15% (inactive)	
COc1ccc(CC(=O)Nc2sc(Cc3ccccc3)c(C)c2C(N)=O)cc1	3.91% (inactive)	
Cn1c(=NC(=O)c2ccco2)sc2cccc(F)c21		3.38 µM (active)
CC(C)(C)OC(=O)N1CCC(c2c(C(=O)Nc3ccc4c(c3)OCO4)cnn2-c2ccccc2)CC1	-10.2% (inactive)	
CC(=O)Nc1ccc(NC(=S)NC(=O)/C=C/c2ccccc2)cc1	-0.139% (inactive)	
CC1(c2nnc(Cc3ccccc3)o2)CC(c2ccccc2F)=NO1 (stereo not given)	3.85% (inactive)	
CCC(=O)N1CCc2cc(CNS(=O)(=O)c3ccc(Br)s3)ccc21	-16.4% (inactive)	
CCOC(=O)c1cc(C(C)C)sc1NC(=O)COC(=O)c1nccnc1N	12.3% (inactive)	
O=C(CSc1ncnc2c1cnn2CCc1ccccc1)Nc1ccc(F)cc1	4.06% (inactive)	
O=C(Nc1ccc2c(c1)OCCO2)C1CCCN(c2ncccn2)C1 (stereo not given)		0.953 µM (active)
COc1ccccc1NC(=O)C1=C(C)Nc2nc(SCC(=O)c3ccc(C)cc3)nn2C1c1ccccc1C (stereo not given)	5.07% (inactive)	
COc1ccc(CCNC(=O)Cn2c(=O)n(-c3ccccc3)c(=O)c3c(C)c(C)sc32)cc1OC	-0.147% (inactive)	
COc1cccc(NC(=O)CN2CCN(c3nc(-c4cccc(OC)c4)cs3)CC2)c1	-18.5% (inactive)	
CCC(=O)Nc1ccccc1-c1nc2ccccc2n(CC(=O)Nc2ccc(C)c(C)c2)c1=O	-0.959% (inactive)	
COCCN(C(=O)C(C)C)c1nnc(-c2ccc(C(C)(C)C)cc2)s1		15.1 µM (active)
Cc1ccc(NC(=O)c2cc3cc(C)ccc3n2C)cc1	-7.32% (inactive)	
COc1ccc(C2=CC(c3ccccc3Cl)n3nc(-c4ccc(Cl)cc4)nc3N2)cc1 (stereo not given)	-4.89% (inactive)	
O=c1onc(-c2cccs2)n1Cc1ccccc1	2.16% (inactive)	
O=C(NCc1cccs1)c1ccc2c(c1)ncn2C1CCCC1		19 µM (active)
O=S(=O)(N1CCCCC1)N1CCNCC1	-0.119% (inactive)	
CC1(C)CC(=O)c2c(n(S(=O)(=O)c3ccccc3)c3ccc(NS(=O)(=O)c4ccccc4)cc23)C1	1.26% (inactive)	
COc1cc(/C=N/NC(=S)Nc2cccnc2)cc(OC)c1O		10.7 µM (active)
Cc1ccc(Nc2c(-c3ccc(C)cc3)nc3cnccn23)cc1	-14.5% (inactive)	
O=C(Nc1cc2ccccc2oc1=O)C1CCCCC1		2.39 µM (active)
CCOc1ccc(NC(=O)Nc2ccc(N(C)C(C)=O)cc2)cc1	0.16% (inactive)	
